# In PubChem BioAssay (NCI):
# This is part of a sample that, as a whole, favours compounds with a hit. Of some 83,000 tested, about 20% had one in any assay.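 Note: values are percent growth. 100 is the growth of untreated cells, values between 100 and 0 indicate rising inhibition; between -100 and 0 indicates cell death.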 Unmarked numbers belong to inactive results. Calls of active or inactive are those of the source. The calls were made as follows: active = growth percent below 10; inactive = the rest.
# How the values were obtained:
# Test in all cases: NCI-60 one-dose screen, 48 h (100 = growth as untreated, 0 = no growth, -100 = all killed)
# Details in all cases: 10 µM unless noted
# T-47D breast = tested on: T-47D breast
# BT-549 breast = tested on: BT-549 breast
# MDA-MB-435 melanoma = tested on: MDA-MB-435 melanoma
# SW-620 colon = tested on: SW-620 colon
# MCF7 breast = tested on: MCF7 breast
# HCT-116 colon = tested on: HCT-116 colon
# HCC-2998 colon = tested on: HCC-2998 colon
# KM12 colon = tested on: KM12 colon
SMILES,growth (T-47D breast),growth (BT-549 breast),growth (MDA-MB-435 melanoma),growth (SW-620 colon),growth (MCF7 breast),growth (HCT-116 colon),growth (HCC-2998 colon),growth (KM12 colon)
COc1ccc(-c2cc(-c3cccc4ccccc34)n3c(n2)nc2ccccc23)cc1OC,19.2%,34.6%,47.3%,29.8%,15.4%,31.5%,72%,
Oc1ccc(CSc2nnc(-c3cnccn3)n2-c2ccccc2)c2cccnc12,7.38% (active),41.8%,23.4%,23.8%,2.85% (active),19.3%,42.1%,
COc1ccc(NC(=O)Cn2cc(CN3C(=O)c4ccc([N+](=O)[O-])cc4C3=O)nn2)cc1,95.5%,111%,110%,97.5%,91.3%,109%,102%,
O=C(Cn1cc(CN2C(=O)c3ccc([N+](=O)[O-])cc3C2=O)nn1)Nc1ccccc1Br,104%,115%,109%,97.4%,94.3%,98.8%,101%,
O=C(CCCCCCN1CC(=O)N2[C@@H](c3cc(F)cc(F)c3)c3[nH]c4ccccc4c3C[C@H]2C1=O)NO,30.6%,98.6%,47.9%,46.9%,52%,27.3%,82.4%,
Clc1ccc(-c2csc(N/N=C/c3nc4ccccc4n3C3CC3)n2)cc1,111%,103%,98.9%,107%,94.2%,96.3%,105%,
CC(C)=CCc1c(O)c(CC=C(C)C)c2c(c1O)C(=O)C1=C[C@@H]3C[C@H]4C(C)(C)O[C@@](C/C=C(\C)C(=O)O)(C3=O)[C@@]14O2,1.27% (active),-8.98% (active),-5.58% (active),-34.6% (active),-5.87% (active),-35.8% (active),-87.1% (active),
Cc1ccc(NC(=O)c2cccc(CN3CCN(C)CC3)c2)cc1Oc1ccc(-c2[nH]nc3ncnc(N)c23)cc1,82.6%,95.8%,56.3%,48.6%,41.4%,57.4%,99.4%,37.4%
O=C1c2c(c3c4cccnc4[nH]c3c3ccc4ccccc4c23)C(=O)N1CCN1CCOCC1,65.5%,65.6%,67.7%,47.1%,15.9%,58.1%,82%,
COc1cc(O)c2c(c1)[C@H]1O[C@@H]1C[C@H](O)[C@H](O)C(=O)/C=C\C[C@H](C)OC2=O,30.1%,2.6% (active),19.2%,21.8%,43.3%,27.7%,65.1%,
C(=C(\C1=NCCN1)n1cnc2ccccc21)/c1ccc2ccccc2c1,57.1%,48.5%,25.7%,67.9%,30.4%,67.1%,71.5%,
O=C1c2c(c3c4cc(Br)ccc4[nH]c3c3ccc4ccccc4c23)C(=O)N1CCN1CCCCC1,43.3%,91%,-41.8% (active),10.5%,-35.6% (active),-61.8% (active),2.69% (active),
NC(=O)c1c(NC(=O)c2cccc(OC(F)(F)F)c2)sc2c1CCC(=O)C2,28.1%,28.4%,64.7%,18.3%,27.4%,15.6%,104%,
N/C(=N\c1nc2ccc([N+](=O)[O-])cc2s1)C(Cl)(Cl)Cl,30.7%,93.3%,83.6%,70.5%,40%,53.9%,74%,
CCN1CCN(c2cc(C(=O)Nc3nc4ccc(Oc5ccnc(C(=O)NC)c5)cc4s3)cc(C(F)(F)F)c2)CC1,72%,149%,68.6%,77.5%,51.9%,57.9%,90.3%,
CC[C@H](C)[C@H]1NC(=O)[C@@H]([C@H](O)C(C)C)NC(=O)[C@@H](C)N(C)C(=O)[C@H](C)N(C)C(=O)[C@H](CC(C)C)NC(=O)[C@H](CC(C)C)N(C)C(=O)[C@H](C)N(C)C1=O,-6.92% (active),-4.47% (active),5.17% (active),5.6% (active),1.66% (active),1.42% (active),2.12% (active),
COc1ccc(-c2ccc3c4c(cccc24)C(=O)N(N2C(=O)c4cccc5cccc(c45)C2=O)C3=O)cc1,98%,106%,98.8%,96.2%,15.6%,96.8%,114%,

SMILES,growth (T-47D breast),growth (BT-549 breast),growth (MDA-MB-435 melanoma),growth (SW-620 colon),growth (MCF7 breast),growth (HCT-116 colon),growth (HCC-2998 colon),growth (KM12 colon)
O=C(CN1C(=O)S/C(=C\c2ccccc2)C1=O)Nc1ccc(C(=O)/C=C/c2cc3ccccc3nc2Cl)cc1,54.6%,60.9%,82.9%,98%,26.6%,-64.1% (active),97.8%,87.7%
Cc1ccc(Nc2ncnc3c2c(C)nn3-c2ccc([N+](=O)[O-])cc2)cc1,78.8%,92.5%,95.7%,65.5%,83%,58.9%,97.4%,
CCN(CC)CCN1C(=O)c2c(c3c4cc(Br)ccc4[nH]c3c3ccc4ccccc4c23)C1=O,-34.5% (active),61.8%,-94.7% (active),-61.6% (active),-80% (active),-80.1% (active),-89.5% (active),
O=C(Nc1cccc(Cl)c1)Nc1nc2ccc(-c3cccc4ccccc34)cc2s1,11.2%,102%,54.3%,43.7%,58.3%,27%,57.3%,
O=c1c2ccccc2nc(COc2ccccc2)n1/N=C/C=C/c1ccccc1,94.6%,135%,99.8%,91.5%,83.8%,96.5%,101%,
CCOC(=O)CC(=O)CSC1=NC2C(NN1)N(C)C(=O)N2C (stereo not drawn),31.8%,101%,94.6%,75.8%,10.9%,9.01% (active),105%,
CN1CCN(c2nc(-c3csc(-c4ccncc4)n3)cc3ccccc23)CC1,55.9%,83.5%,56.2%,74.2%,67.8%,25.4%,48.8%,
CCc1ccc(NC(=O)N[C@@H](Cc2cccc(F)c2)C(=O)N[C@@H]2C(=O)N3CCC[C@H]3C(=O)N3CCCC[C@H]3C(=O)N[C@@H](CO)C(=O)N3C[C@H](C)C[C@H]3C(=O)O[C@H]2C)c(F)c1,23.1%,28.5%,20.3%,34.6%,14.9%,10.8%,24.1%,
C=CCn1c(SCC(=O)Nc2cccc(C(=O)/C=C/c3cc(OC)c(OC)c(OC)c3)c2)nc2ccccc2c1=O,66.4%,75.9%,21.7%,3.18% (active),18.2%,-26.4% (active),82.5%,
Cc1ccc(Cc2cnc(NC(=O)/C(C#N)=C/c3ccc(-c4ccc(Cl)cc4)o3)s2)cc1,64.7%,96.7%,94.4%,93.9%,81.8%,88.9%,103%,
O=C(Nc1cc(Cl)cc(Cl)c1)Nc1nc2ccc([N+](=O)[O-])cc2s1,-13.4% (active),-24% (active),-6.04% (active),8.7% (active),2.98% (active),0.0425% (active),3.91% (active),
CN1C(=O)/C(=C/C=C/c2ccco2)SC1=S,63%,55.1%,95.8%,104%,24.2%,54.4%,99.2%,
COCCC[C@H]1O[C@@](O)([C@H](C)[C@@H]2CC(OC)C(O)/C=C(C)/C=C(C)/C=C(\C)C(OC3O[C@@H](C)[C@H](O)C(O)[C@@H]3O)C(C)/C=C(C)/C=C(OC)/C=C(\C)C(=O)O2)C(OC)C(O)[C@]1(C)O[C@H]1C[C@@H](O)[C@H](O[C@H]2C[C@](C)(O)[C@H](O)C(C)O2)C(C)O1 (stereo partly drawn),24.6%,28.7%,54.9%,76.4%,22.4%,48.2%,56.4%,
C/C(=C(/C)C1CC1CCN(C(=O)c1ccccn1)S(=O)(=O)c1ccc(C)cc1)C1CCCCC1 (stereo not drawn),78.5%,120%,98.2%,103%,74.7%,90.1%,97.4%,
COc1ccc(-c2nc(SCC(C)C)nc(N/N=C\c3cccc([N+](=O)[O-])c3)c2C#N)cc1,64%,64.1%,67.3%,56.9%,61.6%,30.1%,80.3%,
CCc1ccc(NC(=O)N[C@@H](Cc2cccc(C)c2)C(=O)N[C@@H]2C(=O)N3CCC[C@H]3C(=O)N3CCCC[C@H]3C(=O)N[C@@H](CO)C(=O)N3C[C@H](C)C[C@H]3C(=O)O[C@H]2C)c(F)c1,27.4%,24.9%,16.8%,34.7%,17.6%,11.8%,23.9%,
